Test results: PubChem BioAssay (Tox21)
Values joined by “and” are separate entries in the source; they are usually repeats but may differ in a detail not shown here. Identical values can stand only once. Records with an inconclusive call do not appear. Active and inactive are the calls of the source. Unless noted, calls come from the whole dose curve.

How the values were obtained:
[1] = Nuclear factor erythroid 2-related factor 2/antioxidant responsive element (Nrf2/ARE) small molecule agonists: qHTS cell viability counter screen in human keratinocytes (AID 1919968; active = well fitted curve in the direction sought with a large enough effect in the repeat runs; an effect the other way counts as inactive or inconclusive; note: nearly all actives have a fitted effect of over 55% in size; note: potency is the fitted concentration of half-maximal effect)
Procedure, shortened: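 Fluorescence read-out from CellTiter-Fluor after 1 h at 37 C. Wells held HaCaT-derived ARE-luciferase reporter cells (1,500/well) treated 23 h with DMSO-dissolved compounds. Run in the same wells as the luciferase agonist read.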

[2] = Nuclear factor erythroid 2-related factor 2/antioxidant responsive element (Nrf2/ARE) small molecule agonists: luciferase reporter gene qHTS assay in human keratinocytes (AID 1919969); note: nearly all actives have a fitted effect of over 35% in size
[3] = molecular target: Gonadotropin-releasing hormone receptor (Homo sapiens) (UniProt P30968); experiment: Human gonadotropin-releasing hormone receptor (GnRHR) small molecule agonists, calcium flux assay in GnRHR-HEK293 cells (AID 1920063); note: nearly all actives have a fitted effect of over 35% in size
Procedure, shortened: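 Calcium-dye fluorescence, Ex/Em=480/540, recorded every 1 sec over 3 min after compound addition to GnRHR-HEK293 cells. Cells had been seeded 18 hours earlier and dye-loaded for 1 hour at 37 C. Fifteen concentrations, triplicates.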

[4] = molecular target: KiSS-1 receptor (Homo sapiens) (UniProt Q969F8); experiment: Human kisspeptin (KISS1R) small molecule agonists, calcium flux assay in KISS1R-HEK293 cells (AID 1920064; active = well fitted curve in the direction sought with a large enough effect in the repeat runs; an effect the other way counts as inactive or inconclusive)
Procedure, shortened: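 Calcium flux read-out: kinetic fluorescence at Ex/Em=480/540, 1 s intervals over 3 min, after pin-tool compound addition to dye-loaded KISS1R-HEK293 cells. Fifteen concentrations, triplicates.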

[5] = G protein-coupled receptor (GPCR) small molecule agonists, calcium flux assay: HEK293 wild type cell line counter screen (AID 1920065)
Procedure, shortened: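 Agonist mode; 18 h seeding at 37 C, 1 h dye load at 37 C; compounds pinned from DMSO, ATP as positive control; kinetic fluorescence 480/540 nm, 3 min, 1 s reads; 15 concentrations, triplicate.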

[6] = p53 small molecule agonists, cell-based qHTS assay with human liver microsomes (AID 1963577)
Procedure, shortened: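 Cells carrying a p53-responsive bla reporter were rested 5 h (37 C, 5% CO2) before compound transfer. Human liver microsomes plus NADPH, 0.5 mg/mL final apiece, supplied metabolism during the 16 h 37 C exposure.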

[7] = p53 small molecule agonists, cell-based qHTS assay with rat liver microsomes (AID 1963578)
Procedure, shortened: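 Fluorescence from a beta-lactamase reporter under a p53 response element was measured after cells had been incubated 16 h at 37 C with test compound and rat liver microsomes plus NADPH (0.5 mg/mL final each).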

[8] = p53 small molecule agonists, cell-based qHTS assay with human liver microsomes: qHTS cell viability counter screen (AID 1963579); note: nearly all actives have a fitted effect of over 45% in size; note: potency is the fitted concentration of half-maximal effect
Procedure, shortened: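 Seed p53RE-bla cells at 4,000 per well; incubate 5 h at 37 C; add compound, human liver microsomes and NADPH; incubate 16 h at 37 C; add CellTiter-Glo; after 30 min at room temperature, read luminescence.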

[9] = p53 small molecule agonists, cell-based qHTS assay with rat liver microsomes: qHTS cell viability counter screen (AID 1963580); note: nearly all actives have a fitted effect of over 45% in size; note: potency is the fitted concentration of half-maximal effect
Procedure, shortened: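 After the beta-lactamase ratio was read, CellTiter-Glo was added to the same wells and luminescence measured at 30 min; cells had been treated 16 h at 37 C with compounds, rat liver microsomes and NADPH (0.5 mg/mL final each).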

[10] = p53 small molecule agonists, cell-based qHTS assay (AID 1963582; active = well fitted activation curve with a large enough effect in the signal ratio in the repeat runs, not every such curve was filed as active; the % refers to the signal ratio)
Procedure, shortened: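 Fluorescence intensity read-out of a beta-lactamase reporter under a p53 response element. Cells were exposed to DMSO-dissolved compounds for 16 h at 37 C, then developed with FRET substrate for 2 h at RT.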

[11] = molecular target: 5-hydroxytryptamine receptor 2A (Homo sapiens) (UniProt P28223); experiment: 5-hydroxytryptamine receptor 2A (HTR2A) small molecule antagonists, cell-based qHTS assay (AID 1963586); note: nearly all actives have a fitted effect of over 45% in size; note: potency is the fitted concentration of half-maximal effect
Procedure, shortened: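 CHO cells stably expressing human HTR2A were plated for 18 h at 37 C, then loaded with calcium dye for 1 h. Compounds were preincubated 5 min at room temperature before DOI (4 nM solution) was added. Kinetic fluorescence was read for 3 min.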

[12] = molecular target: Muscarinic acetylcholine receptor M1 (Homo sapiens) (UniProt P11229); experiment: Cholinergic receptor muscarinic 1 (CHRM1) small molecule antagonists, cell-based qHTS assay (AID 1963588); note: nearly all actives have a fitted effect of over 40% in size
Procedure, shortened: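 Compounds were tested at 15 concentrations in three independent runs. Dye-loaded CHRM1-CHO cells were exposed 5 min at room temperature before stimulation by acetylcholine added at 50nM. Intracellular calcium was read kinetically on FDSS for 3 min.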

[13] = molecular target: Muscarinic acetylcholine receptor M1 (Homo sapiens) (UniProt P11229); experiment: Cholinergic receptor muscarinic 1 (CHRM1) small molecule agonists, cell-based qHTS assay (AID 1963589); note: nearly all actives have a fitted effect of over 35% in size
Procedure, shortened: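 Calcium flux read-out: kinetic fluorescence at 1 sec intervals after pin-tool compound addition to dye-loaded CHRM1-CHO cells (human M1). Agonist mode; 15 concentrations tested in triplicate independent runs.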

[14] = cAMP Responsive Elements (CRE) small molecule agonists, cell-based qHTS assay (AID 1963590)
Procedure, shortened: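 Beta-lactamase reporter readout: LiveBLAzer B/G FRET substrate, 2 h at room temperature, added after 3 h compound treatment of CRE-bla HEK 293T cells at 37 C/5% CO2.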

[15] = cAMP Responsive Elements (CRE) small molecule antagonists, cell-based qHTS assay (AID 1963591; active = well fitted inhibition curve with a large enough effect in the signal ratio in the repeat runs, not every such curve was filed as active; the % refers to the signal ratio; note: potency is the fitted concentration of half-maximal effect)
Procedure, shortened: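 HEK293T CRE-bla; 18 h preincubation; compound pin-transfer; NKH477 0.25 uM final, 3 h, 37 C; LiveBLAzer FRET substrate 2 h RT.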

[16] = molecular target: Beta-2 adrenergic receptor (Homo sapiens) (UniProt P07550); experiment: Adrenergic beta2 receptor (ADRB2) small molecule antagonists, cell-based qHTS assay (AID 1963592); note: series mostly up to about 92 µM; nearly all actives have a fitted effect of over 50% in size
Procedure, shortened: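 Assay format: CHO-ADRB2 cells, 18-20hr seeding at 37C/5% CO2, then compound plus 1nM isoproterenol agonist mix for 0.5hr RT. Homogeneous time-resolved fluorescence cAMP detection after 1hr, expressed as 665/615 nm ratio.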

[17] = molecular target: D(2) dopamine receptor (Homo sapiens) (UniProt P14416); experiment: Dopamine D2 receptor (DRD2) small molecule agonists, cell-based qHTS assay (AID 1963594); note: nearly all actives have a fitted effect of over 35% in size
Procedure, shortened: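 HEK293 cells stably expressing human DRD2, pre-treated with PDE inhibitor Ro20-1724 (0.1 mM final) and compound 10 min at room temperature, then stimulated with NKH477 (200nM […]) for 30 min. cAMP read by HTRF (665/620 nm).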

[18] = molecular target: D(2) dopamine receptor (Homo sapiens) (UniProt P14416); experiment: Dopamine D2 receptor (DRD2) small molecule antagonists, cell-based qHTS assay (AID 1963595; active = well fitted inhibition curve with a large enough effect in the signal ratio in the repeat runs, with a control signal flat; the % refers to the signal ratio)
Procedure, shortened: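 DRD2-HEK293; 0.1 mM Ro20-1724; cpd 10 min RT; NKH477 200 nM + quinpirole 12 nM, 30 min RT; HTRF cAMP (cAMP-d2/anti-cAMP cryptate), 665/620 nm ratio after 1 h.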

[19] = p53 small molecule agonists, cell-based qHTS assay: qHTS cell viability counter screen (AID 1963581); note: nearly all actives have a fitted effect of over 45% in size; note: potency is the fitted concentration of half-maximal effect
Procedure, shortened: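 Cytotoxicity read-out: ATP-based luminescence (CellTiter-Glo, 30 min RT) measured in the same wells as the p53 reporter assay, HCT-116 p53RE-bla cells, 16 h compound exposure at 37 C.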

[20] = molecular target: Beta-2 adrenergic receptor (Homo sapiens) (UniProt P07550); experiment: Adrenergic beta2 receptor (ADRB2) small molecule agonists, cell-based qHTS assay (AID 1963593);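 note: CHO cells stably overexpressing human ADRB2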
Procedure, shortened: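 CHO cells stably over-expressing ADRB2 were plated overnight at 37C, then dosed with compounds plus a stimulation mix containing 100uM IBMX and 25uM Ro-20-1724 for 0.5hr at room temperature. cAMP was measured by HTRF competition, 1hr.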

Measured: Potency

Sequence of 5-hydroxytryptamine receptor 2A (Homo sapiens) (P28223 whole entry, looked up): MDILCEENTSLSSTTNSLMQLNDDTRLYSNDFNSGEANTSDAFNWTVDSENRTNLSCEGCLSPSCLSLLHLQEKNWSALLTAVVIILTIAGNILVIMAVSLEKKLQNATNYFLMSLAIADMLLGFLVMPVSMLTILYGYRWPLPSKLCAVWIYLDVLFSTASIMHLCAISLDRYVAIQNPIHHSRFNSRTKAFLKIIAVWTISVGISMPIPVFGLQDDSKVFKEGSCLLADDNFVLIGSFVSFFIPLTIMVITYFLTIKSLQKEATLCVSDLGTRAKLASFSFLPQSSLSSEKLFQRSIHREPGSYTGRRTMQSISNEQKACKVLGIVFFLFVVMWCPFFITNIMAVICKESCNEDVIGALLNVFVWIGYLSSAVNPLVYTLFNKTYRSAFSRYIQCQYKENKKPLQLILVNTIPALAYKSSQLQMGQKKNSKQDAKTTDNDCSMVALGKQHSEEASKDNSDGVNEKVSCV
Sequence of Beta-2 adrenergic receptor (Homo sapiens) (P07550 whole entry, looked up): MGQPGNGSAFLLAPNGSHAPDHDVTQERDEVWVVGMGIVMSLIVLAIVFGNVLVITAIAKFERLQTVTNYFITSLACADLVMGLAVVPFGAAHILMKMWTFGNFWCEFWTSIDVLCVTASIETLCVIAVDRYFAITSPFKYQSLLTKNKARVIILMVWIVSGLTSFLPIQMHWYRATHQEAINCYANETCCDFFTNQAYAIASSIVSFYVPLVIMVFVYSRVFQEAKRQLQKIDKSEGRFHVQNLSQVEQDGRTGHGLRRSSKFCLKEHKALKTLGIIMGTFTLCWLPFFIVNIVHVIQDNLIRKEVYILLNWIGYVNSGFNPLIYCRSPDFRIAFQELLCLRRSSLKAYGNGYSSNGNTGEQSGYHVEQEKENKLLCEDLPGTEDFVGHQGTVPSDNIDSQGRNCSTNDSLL
Sequence of KiSS-1 receptor (Homo sapiens) (Q969F8 whole entry, looked up): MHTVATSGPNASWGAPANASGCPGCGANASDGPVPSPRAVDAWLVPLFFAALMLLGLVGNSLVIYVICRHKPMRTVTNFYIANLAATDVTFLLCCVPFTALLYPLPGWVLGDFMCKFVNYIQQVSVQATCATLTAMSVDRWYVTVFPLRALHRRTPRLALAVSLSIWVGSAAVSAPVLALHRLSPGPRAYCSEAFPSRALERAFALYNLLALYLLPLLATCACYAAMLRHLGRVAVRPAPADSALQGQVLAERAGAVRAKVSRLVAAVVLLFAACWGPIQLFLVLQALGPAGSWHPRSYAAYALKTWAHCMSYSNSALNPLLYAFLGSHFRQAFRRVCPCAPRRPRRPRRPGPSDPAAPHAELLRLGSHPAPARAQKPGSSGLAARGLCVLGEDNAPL
Sequence of Muscarinic acetylcholine receptor M1 (Homo sapiens) (P11229 whole entry, looked up): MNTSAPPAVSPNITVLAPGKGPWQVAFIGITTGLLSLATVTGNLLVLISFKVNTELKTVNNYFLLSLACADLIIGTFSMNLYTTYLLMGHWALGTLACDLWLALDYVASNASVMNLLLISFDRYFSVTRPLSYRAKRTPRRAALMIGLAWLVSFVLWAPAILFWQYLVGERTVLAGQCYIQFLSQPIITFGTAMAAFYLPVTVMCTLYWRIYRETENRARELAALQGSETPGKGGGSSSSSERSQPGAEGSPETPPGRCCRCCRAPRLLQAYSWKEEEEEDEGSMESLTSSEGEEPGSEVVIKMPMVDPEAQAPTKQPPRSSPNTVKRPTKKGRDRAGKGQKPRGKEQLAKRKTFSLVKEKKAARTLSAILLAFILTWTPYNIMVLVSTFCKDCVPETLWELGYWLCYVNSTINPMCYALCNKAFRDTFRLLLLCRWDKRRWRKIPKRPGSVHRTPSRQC
Sequence of D(2) dopamine receptor (Homo sapiens) (P14416 whole entry, looked up): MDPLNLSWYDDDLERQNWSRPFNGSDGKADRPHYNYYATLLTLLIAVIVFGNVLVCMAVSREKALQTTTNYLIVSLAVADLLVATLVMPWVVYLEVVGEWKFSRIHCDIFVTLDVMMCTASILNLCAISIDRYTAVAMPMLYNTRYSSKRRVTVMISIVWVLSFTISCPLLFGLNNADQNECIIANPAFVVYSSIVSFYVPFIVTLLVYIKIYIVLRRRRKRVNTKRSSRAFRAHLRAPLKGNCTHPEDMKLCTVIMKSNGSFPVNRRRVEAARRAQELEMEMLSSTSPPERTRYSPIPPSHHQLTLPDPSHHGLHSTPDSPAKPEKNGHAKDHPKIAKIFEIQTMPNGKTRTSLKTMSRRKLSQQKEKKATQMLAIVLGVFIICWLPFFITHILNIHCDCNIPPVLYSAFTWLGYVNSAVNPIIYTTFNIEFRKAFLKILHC
Sequence of Gonadotropin-releasing hormone receptor (Homo sapiens) (P30968 whole entry, looked up): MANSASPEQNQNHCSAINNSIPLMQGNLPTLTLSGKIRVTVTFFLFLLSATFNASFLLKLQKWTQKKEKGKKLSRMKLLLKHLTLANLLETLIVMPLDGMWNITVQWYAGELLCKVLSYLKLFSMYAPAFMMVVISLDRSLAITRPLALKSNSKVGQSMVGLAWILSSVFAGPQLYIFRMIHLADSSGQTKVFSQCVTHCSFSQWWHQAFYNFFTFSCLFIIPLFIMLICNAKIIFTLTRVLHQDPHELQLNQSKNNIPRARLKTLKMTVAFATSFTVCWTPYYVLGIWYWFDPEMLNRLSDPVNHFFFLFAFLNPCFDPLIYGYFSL

CCCCCCCOC(=O)c1ccccc1C(=O)OCCCCCCC
inactive: [1] | [2] | [3] | [4] | [5] | [6] | [7] | [8] | [9] | [10] | [11] | [12] | [13] | [14] | [15] | [16] | [17] | [18]

CC(C)CCOCCC(C)C
inactive: [1] | [2] | [3] | [4] | [5] | [6] | [7] | [8] | [9] | [19] | [11] | [12] | [13] | [14] | [15] | [16] | [17] | [18]

CCOc1cc(NC(C)=O)ccc1C(=O)OC
inactive: [1] | [2] | [3] | [4] | [5] | [6] | [7] | [8] | [9] | [10] | [11] | [12] | [13] | [14] | [15] | [16] | [20] | [17] | [18]

CCC(CO)CO
inactive: [1] | [2] | [3] | [4] | [5] | [6] | [7] | [8] | [9] | [19] | [11] | [12] | [13] | [14] | [15] | [16] | [17] | [18]

CC[C@H](C)[C@H](N)C(=O)O
inactive: [1] | [2] | [3] | [4] | [5] | [6] | [7] | [8] | [9] | [19] | [11] | [12] | [13] | [14] | [15] | [16] | [17] | [18]

C=C(C)C(=O)NCCC[N+](C)(C)C
inactive: [1] | [2] | [3] | [4] | [5] | [6] | [7] | [8] | [9] | [19] | [11] | [12] | [13] | [14] | [15] | [16] | [17] | [18]

CCCCC(CC)COC(=O)c1ccc(O)cc1 (configuration not stated)
active: [1] 27.2 µM and 30.6 µM | [8] 40.8 µM | [9] 45.8 µM | [19] 40.6 µM | [11] 37.5 µM | [15] 40.3 µM
inactive: [2] | [3] | [4] | [5] | [6] | [7] | [12] | [13] | [16] | [20] | [17] | [18]

CCC(C)(C)C
inactive: [1] | [2] | [3] | [4] | [5] | [6] | [7] | [8] | [9] | [19] | [12] | [13] | [14] | [15] | [16] | [17] | [18]

COC(c1ccccc1)(c1ccccc1)[C@H](Oc1nc(C)cc(C)n1)C(=O)O
inactive: [1] | [2] | [3] | [4] | [5] | [6] | [7] | [8] | [9] | [19] | [12] | [13] | [14] | [15] | [16] | [20] | [17]

CCO[Si](OCC)(OCC)c1ccccc1
inactive: [1] | [2] | [3] | [4] | [5] | [6] | [7] | [8] | [9] | [19] | [11] | [12] | [13] | [16] | [20] | [17] | [18]

CC/C=C\CCOC(=O)CC
inactive: [1] | [2] | [3] | [4] | [5] | [6] | [7] | [8] | [9] | [19] | [12] | [13] | [14] | [15] | [16] | [20] | [17]

CC(=O)SC[C@@H](C)C(=O)N1CCC[C@H]1C(=O)N[C@@H](Cc1ccccc1)C(=O)O
inactive: [1] | [2] | [3] | [4] | [5] | [6] | [7] | [8] | [9] | [19] | [11] | [12] | [13] | [14] | [15] | [16] | [17] | [18]

CC(C)(C)NC(N)=O
inactive: [1] | [2] | [3] | [4] | [5] | [6] | [7] | [8] | [9] | [19] | [11] | [12] | [13] | [14] | [15] | [16] | [17] | [18]

CCN(CC)CCN
inactive: [1] | [2] | [3] | [4] | [5] | [6] | [7] | [8] | [9] | [19] | [11] | [12] | [15] | [16] | [20] | [17] | [18]

C=CCc1cc(OC)c(O)c(C(=O)NCCO)c1
inactive: [1] | [2] | [3] | [4] | [5] | [6] | [7] | [8] | [9] | [10] | [11] | [12] | [13] | [14] | [15] | [16] | [20] | [17] | [18]
